# Laboratory results from the antibiotic and cytotoxicity screens of Wong et al. (2023).
# About 3,300 (8.5%) of roughly 39,000 compounds were called active. The sample as a whole holds a higher share of actives than the screen did.
# System: HepG2
# Assay: cytotoxicity call (relative viability < 0.9)
# Details: 10 µM
row,SMILES,cytotoxicity call
1,O=C(c1ccco1)N1CCNCC1,inactive
2,C[C@@H]1CCCCO[C@H](CN(C)C(=O)C2CCCCC2)[C@@H](C)CN([C@H](C)CO)C(=O)c2cc(NC(=O)Nc3ccc(C(F)(F)F)cc3)ccc2O1,inactive
3,C[C@@H]1CN([C@H](C)CO)C(=O)c2cccc(NC(=O)c3cnccn3)c2O[C@@H]1CN(C)S(=O)(=O)c1ccc(Cl)cc1,inactive
4,C[C@@H]1CN([C@@H](C)CO)C(=O)Cc2cc(NC(=O)Cn3cnnn3)ccc2O[C@@H]1CN(C)C(=O)Nc1ccc2c(c1)OCO2,inactive
5,O=C(/C=C/c1ccc(O)c(O)c1)O[C@H]1[C@H](O)C[C@](O)(C(=O)O)C[C@H]1OC(=O)/C=C/c1ccc(O)c(O)c1,inactive
6,COc1ccc(NC(=O)N(C)C[C@@H]2OCCCC[C@@H](C)Oc3ccc(NS(=O)(=O)c4ccc(OC)cc4)cc3C(=O)N([C@@H](C)CO)C[C@@H]2C)cc1,inactive
7,O=C(C[C@@H]1C=C[C@H](NS(=O)(=O)c2ccccc2)[C@H](CO)O1)NCc1ccncn1,inactive
8,COC(=O)[C@@]12CCC(C)(C)C[C@@H]1[C@@H]1C(=O)C=C3[C@]4(C)C=C(C#N)C(=O)C(C)(C)[C@H]4CC[C@]3(C)[C@@]1(C)CC2,active
9,C[C@@H]1CN([C@@H](C)CO)C(=O)Cc2cc(NC(=O)CCCCCC(=O)Nc3ccccc3N)ccc2O[C@H]1CN(C)Cc1ccc(-c2ccccc2)cc1,inactive
10,COCCOC(=O)N1C(=O)[C@@]2(c3cc(C#CC4=CCCCC4)ccc31)[C@H](C(=O)N1CCCCCCC1)[C@H]1C(=O)O[C@H](c3ccccc3)[C@H](c3ccccc3)N1[C@@H]2c1ccc(OCCO)cc1,inactive
11,Cc1noc(C)c1S(=O)(=O)Nc1ccc2c(c1)C(=O)N([C@@H](C)CO)C[C@H](C)[C@H](CN(C)C(=O)Nc1ccc3c(c1)OCO3)O2,inactive
12,C[C@@H]1CN([C@H](C)CO)S(=O)(=O)c2ccc(C#CCC3CCCC3)cc2O[C@@H]1CN(C)C(=O)c1cnccn1,inactive
13,COCC#Cc1cnc2c(c1)C(=O)N([C@H](C)CO)C[C@@H](C)[C@@H](CN(C)S(=O)(=O)c1ccccc1)O2,inactive
14,C[C@@H]1CCCCO[C@H](CN(C)Cc2ccc(Cl)c(Cl)c2)[C@@H](C)CN([C@H](C)CO)C(=O)c2cc(NS(=O)(=O)c3cccs3)ccc2O1,active
15,C[C@@H]1CCCCO[C@H](CN(C)S(=O)(=O)c2cccs2)[C@H](C)CN([C@H](C)CO)C(=O)c2cc(NC(=O)C3CCCCC3)ccc2O1,inactive
16,O=C1N[C@H](Cc2c[nH]c3ccccc23)COC(=O)[C@@H](Cc2ccc(F)cc2)CCC=CC[C@@H]1CC(=O)N(CCO)Cc1ccccc1,inactive
17,COCC#Cc1ccc2c(c1)O[C@H](CN(C)C(=O)C1CCCCC1)[C@H](C)CN([C@@H](C)CO)S2(=O)=O,inactive
18,C[C@@H]1CN([C@@H](C)CO)C(=O)c2cc(NC(=O)Nc3ccc(C(F)(F)F)cc3)ccc2O[C@@H](C)CCCCO[C@H]1CN(C)S(=O)(=O)c1ccccc1,inactive
19,C[C@H](CO)N1C[C@H](C)[C@H](CN(C)C)Oc2cc(C#CCN(C)C)ccc2S1(=O)=O,inactive
20,Cc1noc(C)c1NC(=O)N(C)C[C@@H]1OCCCC[C@@H](C)Oc2ccc(NC(=O)Nc3ccc(C(F)(F)F)cc3)cc2C(=O)N([C@H](C)CO)C[C@@H]1C,inactive
21,CCCN1C[C@@H](C)[C@H](OC)CN(C)C(=O)c2cc(NS(=O)(=O)c3cn(C)cn3)ccc2OC[C@@H]1C,inactive

row,SMILES,cytotoxicity call
1,C[C@H](CO)N1C[C@H](C)[C@@H](CN(C)S(=O)(=O)c2ccccc2)OCCCC[C@H](C)Oc2ccc(NC(=O)NC3CCCCC3)cc2C1=O,inactive
2,C[C@@H]1CN([C@@H](C)CO)C(=O)c2cc(NC(=O)Cc3cn(C)c4ccccc34)ccc2O[C@H]1CN(C)Cc1ccc(-c2ccccc2)cc1,inactive
3,CC(=O)OC1CC2C(C)(C)C(O)CCC2(C)C2CCC3(C)C(c4ccoc4)OC(=O)C4OC43C12C (stereo unspecified),inactive
4,C[C@@H]1CN([C@H](C)CO)C(=O)c2cc(NC(=O)Nc3cccc4ccccc34)ccc2O[C@H]1CN(C)Cc1ccc(-c2ccccc2)cc1,active
5,CN(C)C(=O)CN1CCC2(CC1)CN(CCn1cccn1)C(=O)CO2,inactive
6,C[C@H](O)C#Cc1ccc2c(c1)O[C@@H](CN(C)C(=O)c1ccncc1)[C@@H](C)CN([C@@H](C)CO)S2(=O)=O,inactive
7,C[C@@H]1CN([C@H](C)CO)S(=O)(=O)c2ccc(C#CCN(C)C)cc2O[C@H]1CN(C)S(C)(=O)=O,inactive
8,CNC(=O)[C@H]1O[C@@H](n2cnc3c(NCc4cccc(I)c4)ncnc32)[C@H](O)[C@@H]1O,inactive
9,Cc1ccc(S(=O)(=O)N(C)C[C@H]2OCCCC[C@H](C)Oc3ccc(NC(=O)Nc4cccc5ccccc45)cc3C(=O)N([C@H](C)CO)C[C@H]2C)cc1,inactive
10,COc1ccccc1C#Cc1ccc2c(c1)O[C@H](CN(C)Cc1ccncc1)[C@@H](C)CN([C@@H](C)CO)S2(=O)=O,active
11,COc1ccccc1Nc1nc(-c2ccc(Cl)cc2)cs1,inactive
12,C[C@@H]1CCCCO[C@H](CN(C)Cc2ccc(C(F)(F)F)cc2)[C@@H](C)CN([C@@H](C)CO)C(=O)c2cc(NS(=O)(=O)c3ccc(Cl)cc3)ccc2O1,active
13,C[C@H](CO)N1C[C@H](C)[C@H](CN(C)Cc2ccccc2C(F)(F)F)OCc2ccccc2-c2c(n(C)c3ccccc23)C1=O,inactive
14,Cc1noc(C)c1NC(=O)Nc1ccc2c(c1)CC(=O)N([C@H](C)CO)C[C@H](C)[C@@H](CN(C)Cc1ccc(Oc3ccccc3)cc1)O2,inactive
15,COc1cc2c(cc1OC)-c1cc3ccc(OC)c(OC)c3c[n+]1CC2.[Cl-],inactive
16,COc1cccc(NC(=O)N(C)C[C@@H]2Oc3ncc(C#Cc4ccncc4)cc3C(=O)N([C@H](C)CO)C[C@H]2C)c1,active
17,O=C(NCc1ccccc1)OCCO,inactive
18,C[C@H](CO)N1C[C@H](C)[C@H](CN(C)C(=O)Nc2ccc(C(C)(C)C)cc2)OCc2cnnn2CCCC1=O,inactive
19,C[C@@H]1CN([C@H](C)CO)C(=O)c2cccc(NC(=O)C3CCCCC3)c2O[C@H]1CN(C)C(=O)Nc1cccc2ccccc12,inactive
20,CN[C@@H]1[C@@H](C)O[C@@H](O[C@H]2[C@H](C)O[C@@H](O[C@@H]3/C(C)=C/C[C@@H]4C[C@@H](C[C@]5(C=C[C@H](C)[C@@H](C(C)C)O5)O4)OC(=O)[C@@H]4C=C(C)[C@@H](O)[C@H]5OC/C(=C\C=C\[C@@H]3C)[C@]54O)C[C@@H]2OC)C[C@H]1OC,active
